From PubChem BioAssay (NCI) come the findings set out here.

The structures appear in SMILES notation. The panel holds about 83,000 compounds, 20% with a hit somewhere; the sample as a whole holds those more often.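 The endpoint reported here, percent growth, reads 100 for growth as untreated, 0 for no net growth and -100 for all cells dead.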 Unmarked numbers belong to inactive results. Active and inactive are the calls of the source. How the source made its calls: active means growth percent below 10; inactive means the rest.

Some test systems named below: T-47D breast; BT-549 breast; MDA-MB-435 melanoma; SW-620 colon; MCF7 breast; HCT-116 colon; HCC-2998 colon; KM12 colon.
Holding throughout (test): NCI-60 one-dose screen, 48 h (100 = growth as untreated, 0 = no growth, -100 = all killed)
Conditions in all cases: 10 µM unless noted

Turning to `Cc1cc(N2CCCCCC2)nc(NC2CCCC(Nc3ccnc4cc(Cl)ccc34)C2)n1` (stereo not given), the growth with T-47D breast is -50.3% (active); in the assay on BT-549 breast it was -85.1% (active); in the assay on MDA-MB-435 melanoma, -87.7% (active); in the assay with SW-620 colon, -76.9% (active); in the assay with MCF7 breast, -56.8% (active); with HCT-116 colon, -95.9% (active). In addition, the growth is -80.3% (active) with HCC-2998 colon and -75.5% (active) in the assay with KM12 colon.

As for `CN(C)CCCNc1c2ccccc2nc2ccccc12`, the growth with T-47D breast is 68.5%; in the assay on BT-549 breast, 72.6%; in the assay on MDA-MB-435 melanoma, 96.1%; in the assay with SW-620 colon, 103%; in the assay with MCF7 breast it was 92%; with HCT-116 colon it was 99%. The growth in the assay with HCC-2998 colon is 107%; with KM12 colon, 97.3%.

For the molecule `CCCCC/C(C=C(C#N)C#N)=C/c1ccccc1`, the growth in the assay with T-47D breast is 76.1%; with BT-549 breast, 69.3%; in the assay on MDA-MB-435 melanoma it was 27%; with SW-620 colon it was 59.2%; in the assay on MCF7 breast, 38.5%; with HCT-116 colon, 27.7%. For the same molecule, the values for the growth in the assay on HCC-2998 colon and in the assay with KM12 colon were 88.3% and 72.6%, respectively.

Take `C#CC(F)(F)[C@]1(O)CC[C@H]2[C@@H]3CCC4=CC(=O)CCC4=C3[C@@H](c3ccc(C4CC4)cc3)C[C@@]21C`: the growth in the assay with T-47D breast was 17.5%; with BT-549 breast it was 73.1%; in the assay on MDA-MB-435 melanoma, 85.1%; with SW-620 colon, 18.5%; in the assay with MCF7 breast it was 36.9%; in the assay on HCT-116 colon, 75.8%. The figures for the growth in the assay with HCC-2998 colon and in the assay on KM12 colon were 92% and 6.36% (active), respectively.

Consider `CCOc1cc2ncc(C#N)c(Nc3ccc(OCc4cccc(F)c4)c(Cl)c3)c2cc1NC(=O)CCCCC1CCSS1` (stereo not given), for which the growth is 64.4% in the assay with T-47D breast; 98.5% with BT-549 breast; 99% in the assay with MDA-MB-435 melanoma; 99.4% in the assay with SW-620 colon; 58.8% with MCF7 breast; 75.6% in the assay on HCT-116 colon. The growth with HCC-2998 colon is 105%; in the assay on KM12 colon it was 82.8%.

Regarding `COc1cc(/C=C/c2cc(O)c3cc(C(C)=O)c(=O)oc3c2)cc2c1O[C@]1(C)CC[C@@H](O)C(C)(C)[C@H]1C2`, the growth with T-47D breast was 60%; with BT-549 breast, 35%; with MDA-MB-435 melanoma it was 21.2%; with SW-620 colon, 28.4%; in the assay on MCF7 breast it was 5.64% (active); in the assay with HCT-116 colon, 44.2%. Further, the growth is 67% in the assay with HCC-2998 colon and 57.6% with KM12 colon.

For `O=c1nc2oc3ccc4ccccc4c3cc-2s1`, the growth is 12.6% in the assay with T-47D breast; 49% with BT-549 breast; -58.5% (active) in the assay on MDA-MB-435 melanoma; 20.8% in the assay on SW-620 colon; 19.3% with MCF7 breast; 21.1% in the assay on HCT-116 colon. The growth is 51.4% in the assay with HCC-2998 colon and 19.5% with KM12 colon.

Consider `Nc1nc2ccc3[nH]ncc3c2c2c1CCCC2`, for which the growth with T-47D breast is 11%; in the assay with BT-549 breast, -9.88% (active); in the assay with MDA-MB-435 melanoma, 6.3% (active); with SW-620 colon, 1.68% (active); in the assay on MCF7 breast it was 7.3% (active); with HCT-116 colon it was 1.33% (active). Further, the growth is 9.63% (active) in the assay on HCC-2998 colon and -1.31% (active) with KM12 colon.

Consider `O=C(N=Nc1c(O)[nH]c2ccccc12)c1cc(-c2ccccc2)on1`, for which the growth is 97.6% in the assay on T-47D breast; 109% with BT-549 breast; 110% with MDA-MB-435 melanoma; 97.8% with SW-620 colon; 87.9% in the assay with MCF7 breast; 99.7% with HCT-116 colon. The growth was 111% in the assay with HCC-2998 colon and 101% with KM12 colon.

As for `Cc1nc2c3c(-c4ccccc4)c(-c4ccccc4)oc3ncn2n1`, the growth with T-47D breast was 70%; in the assay on BT-549 breast, 101%; in the assay with MDA-MB-435 melanoma, 100%; with SW-620 colon it was 96.9%; in the assay on MCF7 breast, 101%; with HCT-116 colon it was 88.5%. The growth in the assay with HCC-2998 colon was 96.2%; in the assay with KM12 colon, 99.3%.

As to `COc1cc2c(cc1-c1c(C)noc1C)ncc1nc(-c3ccccn3)n([C@H](C)COC(F)F)c12`, the growth is 35.2% in the assay with T-47D breast; 57.7% with BT-549 breast; 46.4% in the assay on MDA-MB-435 melanoma; 65.1% in the assay on SW-620 colon; 19.7% in the assay on MCF7 breast; 35.5% in the assay on HCT-116 colon. For the same molecule, the growth with HCC-2998 colon is 49%; in the assay with KM12 colon, 47.4%.

`FC(F)(F)c1[nH]ncc1-c1nc2ccc3n[nH]c(C#Cc4cccnc4)c3c2c2c1CCCC2`: the growth was 48.8% in the assay with T-47D breast; 10.3% in the assay on BT-549 breast; 47.8% in the assay with MDA-MB-435 melanoma; 19.2% in the assay on SW-620 colon; 33.9% with MCF7 breast; 9.04% (active) in the assay with HCT-116 colon. For the same molecule, the growth in the assay with HCC-2998 colon was 50.4%; with KM12 colon, 22.7%.

Regarding `O=S(=O)(Nc1ccc(Br)c(Cl)c1)c1ccc(-c2cnc(C3CC3)o2)cc1`, the growth in the assay on T-47D breast was 30.9%; in the assay on BT-549 breast, 38.3%; in the assay with MDA-MB-435 melanoma, -17.1% (active); in the assay on SW-620 colon it was 19.3%; in the assay with MCF7 breast it was 11.7%; in the assay on HCT-116 colon, 19.5%. The results for the growth in the assay with HCC-2998 colon and in the assay on KM12 colon were 45.9% and 33.8%, respectively.

Regarding `N#Cc1c(-c2ccc(Cl)cc2)nc(NN=Cc2ccco2)nc1N1CCOCC1`, the growth in the assay with T-47D breast was 23.2%; in the assay with BT-549 breast, 58.5%; in the assay on MDA-MB-435 melanoma, 79.4%; in the assay on SW-620 colon it was 82.2%; in the assay on MCF7 breast it was 26.2%; in the assay with HCT-116 colon it was 76.2%. Besides, the growth in the assay on HCC-2998 colon was 74.8%; in the assay with KM12 colon, 95%.

Take `O=C1NC(=S)NC(=O)C1CC(=O)n1c(-c2ccccc2)nc2ccccc21`: the growth was 95.3% with T-47D breast; 100% in the assay on BT-549 breast; 102% with MDA-MB-435 melanoma; 98.6% with SW-620 colon; 80.4% in the assay on MCF7 breast; 104% in the assay with HCT-116 colon. Besides, the values for the growth in the assay on HCC-2998 colon and in the assay with KM12 colon were 104% and 101%, respectively.
